Test systems include HOP-92 NSCLC; 786-0 renal; MALME-3M melanoma; RXF 393 renal; EKVX NSCLC; SN12C renal; TK-10 renal; A498 renal; CCRF-CEM leukemia; RPMI-8226 leukemia; OVCAR-8 ovarian; OVCAR-5 ovarian; OVCAR-4 ovarian; SK-OV-3 ovarian; IGROV1 ovarian; NCI/ADR-RES ovarian; T-47D breast; MDA-MB-435 melanoma; MCF7 breast; HCT-116 colon.
What all share (assay): NCI-60 one-dose screen, 48 h (100 = growth as untreated, 0 = no growth, -100 = all killed)
Common to all, as to conditions: 10 µM

This is part of a sample that, as a whole, favours compounds with a hit. Of some 83,000 tested, about 20% had one in any assay.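 A percent growth of 40 corresponds to 60% growth inhibition; 0 means no net growth; -100 means all cells died. Active threshold: below 10.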 A number with no mark means an inactive call. Calls of active or inactive are those of the source.

`C[C@H]1[C@@H](Oc2ccc(-c3cn(-c4ccnc5cc(Cl)ccc45)nn3)cc2)O[C@@H]2OC3(C)CC[C@H]4[C@H](C)CC[C@@H]1[C@@]24OO3`: the growth with HOP-92 NSCLC was 29.4%; in the test on 786-0 renal, 35.1%; in the test on MALME-3M melanoma, 13.7%; with RXF 393 renal, 52.3%; with EKVX NSCLC, 29.7%; in the test on SN12C renal, 24.3%. Further, the growth was 35.4% in the test on TK-10 renal; 95% in the test on A498 renal; 38.8% in the test with CCRF-CEM leukemia; 23% in the test on RPMI-8226 leukemia; 16% in the test with OVCAR-8 ovarian; 19.2% in the test with OVCAR-5 ovarian. The growth in the test on OVCAR-4 ovarian is 40.9%; in the test on SK-OV-3 ovarian, 52.3%; in the test on IGROV1 ovarian, 34.3%; in the test on NCI/ADR-RES ovarian, 19.6%; in the test on T-47D breast it was 25.6%; in the test on MDA-MB-435 melanoma, 35.6%. For the same compound, the growth in the test with MCF7 breast was 19.3%; with HCT-116 colon, 15.8%.

On to `CC[C@]12C=CCN3CC[C@@]4(c5ccc(OC)cc5N(C)[C@H]4[C@@](O)(C(=O)OC)[C@@H]1OC(=O)CCCC[P+](C1CCCCC1)(C1CCCCC1)C1CCCCC1)[C@@H]32`, for which the growth with HOP-92 NSCLC was -44.5% (active); with 786-0 renal, -36% (active); with MALME-3M melanoma, -95.9% (active); in the test on RXF 393 renal it was -73.8% (active); in the test with EKVX NSCLC, 13.2%; with SN12C renal, -57.9% (active). For the same compound, the growth in the test with TK-10 renal was -64.1% (active); in the test on A498 renal it was -0.0449% (active); in the test on CCRF-CEM leukemia it was -60.2% (active); in the test on RPMI-8226 leukemia it was -45% (active); with OVCAR-8 ovarian it was -6.33% (active); with OVCAR-5 ovarian, 5.84% (active). Further, the growth with OVCAR-4 ovarian was 12.4%; in the test on SK-OV-3 ovarian, -22.3% (active); in the test with IGROV1 ovarian, -84.7% (active); with NCI/ADR-RES ovarian, 96.7%; in the test with T-47D breast, 3.83% (active); with MDA-MB-435 melanoma it was -90.5% (active). Further, the growth is -64.2% (active) in the test with MCF7 breast and 4.69% (active) with HCT-116 colon.

In the case of `COCCOCCOCCOc1ccc(-n2cc(CCCN(CCNc3ccnc4cc(Cl)ccc34)C(=O)CCC(=O)O[C@@H]3O[C@@H]4OC5(C)CC[C@H]6[C@H](C)CC[C@@H]([C@H]3C)[C@@]46OO5)nn2)cc1`, the growth in the test with HOP-92 NSCLC was 19.3%; with 786-0 renal it was 47%; in the test with MALME-3M melanoma it was -61.2% (active); with RXF 393 renal it was 33.6%; with EKVX NSCLC it was 53.5%; in the test with SN12C renal, 52.2%. Besides, the growth in the test on TK-10 renal was 52.5%; in the test with A498 renal it was 94.9%; with CCRF-CEM leukemia it was 26.4%; in the test with RPMI-8226 leukemia it was 26.3%; in the test on OVCAR-8 ovarian it was 20.9%; in the test on OVCAR-5 ovarian, 52.2%. Also, the growth with OVCAR-4 ovarian was 45.7%; in the test on SK-OV-3 ovarian, 76.1%; in the test on IGROV1 ovarian it was 44.8%; in the test on NCI/ADR-RES ovarian, 26.8%; in the test on T-47D breast, 20.6%; with MDA-MB-435 melanoma, 24.8%. For the same compound, the values for the growth in the test on MCF7 breast and in the test on HCT-116 colon were 22.2% and 15.5%, respectively.

`O=C(/C=C/c1ccco1)c1nc2ccccc2n1Cc1ccc(F)cc1`: the growth in the test with HOP-92 NSCLC was 40.2%; with 786-0 renal, 67.6%; in the test on MALME-3M melanoma it was 59.9%; in the test with RXF 393 renal it was 33.3%; in the test on EKVX NSCLC, 58.9%; in the test with SN12C renal it was 79.2%. Moreover, the growth in the test on TK-10 renal was 92.1%; in the test on A498 renal it was 93.4%; in the test with CCRF-CEM leukemia, 21.4%; in the test on RPMI-8226 leukemia, 25.2%; in the test on OVCAR-8 ovarian, 70.1%; in the test with OVCAR-5 ovarian it was 89.4%. In addition, the growth is 48% in the test with OVCAR-4 ovarian; 85.5% with SK-OV-3 ovarian; 52.5% in the test with IGROV1 ovarian; 72.5% in the test on NCI/ADR-RES ovarian; 18% with T-47D breast; 77% in the test with MDA-MB-435 melanoma. Moreover, the growth is 8.93% (active) with MCF7 breast and 59.3% with HCT-116 colon.

In the case of `CC12OOC(C)(OO1)C2CCC(=O)NCCNc1ccnc2cc(Cl)ccc12` (stereo not given), the growth in the test with HOP-92 NSCLC is 111%; with 786-0 renal, 107%; in the test with MALME-3M melanoma, 89.7%; with RXF 393 renal it was 102%; with EKVX NSCLC it was 88.6%; in the test on SN12C renal, 99.4%. Also, the growth was 121% with TK-10 renal; 106% in the test with A498 renal; 80.6% in the test with CCRF-CEM leukemia; 78.8% in the test with RPMI-8226 leukemia; 97.6% with OVCAR-8 ovarian; 102% with OVCAR-5 ovarian. Further, the growth was 96.8% in the test with OVCAR-4 ovarian; 91.2% in the test with SK-OV-3 ovarian; 89.2% in the test with IGROV1 ovarian; 98.3% in the test with NCI/ADR-RES ovarian; 80.8% with T-47D breast; 97.7% in the test with MDA-MB-435 melanoma. For the same compound, the growth was 82.3% in the test on MCF7 breast and 100% with HCT-116 colon.

In the case of `O=C(NC([Se])=NC1CCCCC1)c1ccccc1`, the growth is 112% in the test on HOP-92 NSCLC; 39.4% in the test with 786-0 renal; 94.4% with MALME-3M melanoma; 20.5% in the test with RXF 393 renal; 19% in the test on EKVX NSCLC; 39.6% in the test on SN12C renal. Besides, the growth in the test on TK-10 renal was 28.8%; with A498 renal it was 73.3%; in the test with CCRF-CEM leukemia it was 54.5%; in the test with RPMI-8226 leukemia, 56.2%; in the test with OVCAR-8 ovarian, 40.9%; with OVCAR-5 ovarian it was 62.2%. For the same compound, the growth in the test with OVCAR-4 ovarian is 75.7%; in the test on SK-OV-3 ovarian, 5.33% (active); in the test with IGROV1 ovarian it was 13.6%; in the test with NCI/ADR-RES ovarian, 23.3%; with T-47D breast, 46%; with MDA-MB-435 melanoma it was 42.4%. Further, the growth with MCF7 breast is 29.8%; in the test with HCT-116 colon, 30.4%.

As for `CC(C)N=C([Se])NC(=O)c1ccccc1`, the growth in the test on HOP-92 NSCLC is -34.3% (active); in the test with 786-0 renal it was -93.6% (active); with MALME-3M melanoma it was -24.7% (active); in the test on RXF 393 renal, -83.7% (active); in the test with EKVX NSCLC, -56.8% (active); in the test on SN12C renal, -59.8% (active). Moreover, the growth in the test with TK-10 renal was -71.2% (active); with A498 renal, -29.4% (active); in the test on CCRF-CEM leukemia, 5.47% (active); in the test on RPMI-8226 leukemia it was 0.145% (active); in the test on OVCAR-8 ovarian, -65.2% (active); with OVCAR-5 ovarian it was -55.9% (active). The growth is 3.7% (active) in the test with OVCAR-4 ovarian; -57.2% (active) with SK-OV-3 ovarian; -54.5% (active) in the test with IGROV1 ovarian; -11% (active) in the test on NCI/ADR-RES ovarian; -34.6% (active) with T-47D breast; 22.5% in the test with MDA-MB-435 melanoma. The growth with MCF7 breast was -29.1% (active); in the test on HCT-116 colon it was 1.38% (active).

On to `O=C(/C=C/c1ccccc1)c1nc2ccccc2n1Cc1ccc(Br)cc1`, for which the growth was -54% (active) in the test on HOP-92 NSCLC; -89.8% (active) with 786-0 renal; -64.7% (active) with MALME-3M melanoma; -94.8% (active) in the test with RXF 393 renal; -89.2% (active) with EKVX NSCLC; -58.7% (active) in the test on SN12C renal. The growth with TK-10 renal was -47.9% (active); in the test on A498 renal, 51%; in the test on CCRF-CEM leukemia it was -7.81% (active); with RPMI-8226 leukemia it was -23.1% (active); in the test on OVCAR-8 ovarian it was -18.5% (active); with OVCAR-5 ovarian, -62.3% (active). In addition, the growth in the test on OVCAR-4 ovarian was 27%; in the test with SK-OV-3 ovarian, 28.7%; in the test on IGROV1 ovarian, -57.8% (active); in the test with NCI/ADR-RES ovarian it was -37.4% (active); in the test on T-47D breast, -31.3% (active); in the test with MDA-MB-435 melanoma, -27.9% (active). Besides, the growth in the test with MCF7 breast was -48.7% (active); in the test with HCT-116 colon, -88.1% (active).

Source of the values: PubChem BioAssay (NCI).
